Inconclusive results are not listed. Active and inactive are the calls of the source. The call rests on the fitted dose curve.

The values below come from PubChem BioAssay (Tox21).
On the % scale 0 is the no-effect control and ±100 the full control effect.

This assay in a line: qHTS assay to identify small molecule agonists of the NFkB signaling pathway - cell viability counter screen (AID 1159515). Further: nearly all actives have a fitted effect of over 55% in size. The following applies: NFkB-bla ME-180 viability, CellTiter-Glo luminescence, 5 h; series mostly up to 61 µM. From the text: National Center for Advancing Translational Sciences [NCATS]
NIH Chemical Genomics Center [NCGC]
U.S. Environmental Protection Agency [EPA]
National Institutes of Environmental Health Sciences [NIEHS]
National Toxicology Program [NTP]
U.S. Food and Drug Administration [FDA]
Transcription factors and their stimulated target gene expression play pivotal roles across many cellular processes including responses to environmental stimuli. Proper regulation of associated pathways is critical to maintain cell health and function. Constitutive activation of transcription factor pathways has been implicated in tumors as it may block cellular functions such as apoptosis and lead to invasion and metastasis. One important transcription factor that stimulates gene expression in response to cytokines, UV radiation, and other stimuli is nuclear factor-kappa B (NFkB). To measure activation of the NFkB pathway, the CellSensor NFkB-bla ME-180 cell line (Life Technologies, Carlsbad, CA) that stably expresses beta-lactamase reporter gene under the regulation of a NF-kB response element was used. This assay allows measurement of the NFkB pathway activity induced by compounds in a ME-180 cell line. This system quantitates NF-kB activity using a FRET-based assay system where beta-lactamase expression disrupts FRET, allowing for fluorescent measurement of activity. This cell line has been used to screen the Tox21 10K compound library and to identify compounds that induce the NFkB pathway activity. The cytotoxicity of the Tox21 compound library against the NFkB-bla ME-180 cell line was tested in parallel by measuring cell viability using the CellTiter-Glo assay in the same wells.
Tox21 Assay Protocol Summary:
NFkB-bla ME-180 cells were dispensed at 2,000 cells/6 uL of assay medium per well into black wall/clear-bottom 1536-well plates using a Multidrop Combi (ThermoFisher Scientific, Waltham, MA) dispenser. After the assay plates were incubated at 37 C and 5% CO2 for an overnight, 23 nL of compounds dissolved in DMSO, positive controls or DMSO only was transferred to the assay plate by a Pintool station (Kalypsys, San Diego, CA). The assay plates were incubated at 37 C and 5% CO2 for 5 hr. One uL of LiveBLAzer B/G FRET substrate (Life Technologies) was added using a Flying Reagent Dispenser (Aurora Discovery, San Diego, CA) and the plates were incubated at room temperature for 1.5 hr. Fluorescence intensity (405 nm excitation, 460 nm and 530 nm emissions) was measured using an Envision plate reader (PerkinElmer, Shelton, CT). For cytotoxicity, 3 ul/well of CellTiter-Glo reagent was added into the assay plates using an FRD. After 30 min incubation at room temperature, the luminescence intensity was measured using a ViewLux plate reader (PerkinElmer).
As for `CCCCCCCCCCCCCCCC/C=C/C1CC(=O)OC1=O` (stereo not given), the call was inactive. With `O=S(=O)(O)c1cc(I)c(O)c2ncccc12`, the molecule was classed as inactive. Same read-out and setting: for `CC(C)=CCC/C(C)=C\C#N` the value was “inactive”. Turning to `C[C@H]1COc2c(C3(N)CC3)c(F)cc3c(=O)c(C(=O)O)cn1c23`, the result was inactive.

As for `NC(=O)CC[C@@H](N)C(=O)O`, the outcome was inactive. Same read-out and setting: for `CCCCOCCCC` the value was “inactive”; for `N#CC1(N)CCCCC1`, “inactive”; for `CCCOc1ccc(C(=O)OCCN(CC)CC)cc1N`, “inactive”. Turning to `CO/N=C(\C(=O)O)c1csc(NC(=O)CCl)n1`, the result was inactive. On the same count and under the same terms, for `Nc1nc(Cl)cc(Cl)n1` the value was “inactive”; for `C/C=C(\C)C=O`, “inactive”. `C=CCN(CC=C)CC=C`: the molecule was classed as inactive. On to `NCC1CCC(C(=O)Oc2ccc(CCC(=O)O)cc2)CC1` (stereo not given), for which the result was inactive. Regarding `Cc1cc(C)c(N)c(Cl)c1`, the molecule was called inactive. The same measure, in the same setting: for `CCCCCCCCCCCCCCCC(=O)OC` the value was “inactive”; for `C=CCON/C(CCC)=C1\C(=O)CC(C)(C)C(C(=O)OC)=C1O`, “inactive”. Turning to `CN(C)CCCN(C)C`, the activity, negative = cytotoxic is 0.193% [at 6.95 µM] (inactive). Turning to `COc1ccccc1N1CCN(CC(O)COc2cc(OC)c(OC)c(OC)c2)CC1` (stereo not given), the molecule was classed as inactive. Same read-out and setting: for `Cc1ccccc1C#N` the value was “inactive”; for `COC(=O)c1ccc(C(=O)O)cc1`, “inactive”.

On to `CC/C=C\CCOC(=O)c1ccccc1`, for which the molecule was classed as inactive. Still for that read-out and setting: for `NNC(=O)CCCCC(=O)NN` the value was “inactive”; for `COC(=O)N/N=C/c1c[n+]([O-])c2ccccc2[n+]1[O-]`, “inactive”. Same read-out and setting: for `CCCCCCCCCCCCCCBr` the value was “inactive”; for `O=S(=O)(O)CC(O)CCl` (stereo not given), “inactive”; for `CCCCCCCCOCCC#N`, “inactive”. As to `CC(=O)c1ccc(O)c(C(N)=O)c1`, the result was inactive. As for `COC(=O)/C=C(\C)CCC=C(C)C`, the molecule was classed as inactive.

`Cc1ccc(Br)cc1`: the molecule was classed as inactive. Turning to `C=CC(=O)OCC[N+](C)(C)C`, the outcome was inactive.

On to `CC(C)OC(=O)C(C(=O)OC(C)C)=C1SC=CS1`, for which the molecule was called inactive.

For `CC(=O)O[C@@H]1CC2C3CCc4cc(OC(=O)c5ccccc5)ccc4C3CCC2(C)[C@H]1OC(C)=O` (stereo not given in full), the result was inactive. Same read-out and setting: for `BrCCOc1ccccc1` the value was “inactive”; for `CCCCN1C(=O)c2ccccc2C1=O`, “inactive”. Regarding `CC(C)(C)OC(=O)c1ccccc1C(=O)O`, the call was inactive. On the same count and under the same terms, for `O=P(O)(O)C(O)(Cc1cccnc1)P(=O)(O)O` the value was “inactive”. Same read-out and setting: for `CCN1CCN(C(=O)N[C@@H](C(=O)N[C@@H]2C(=O)N3[C@@H]2SC(C)(C)[C@H]3C(=O)O)c2ccccc2)C(=O)C1=O` the value was “inactive”. Still for that read-out and setting: for `C=CCOC(=O)CCCCCCCC` the value was “inactive”; for `CCCC(C)C(O)CC` (stereo not given), “inactive”. In the case of `O=C1CC2(CCCC2)CC(=O)N1CCNCC1COc2ccccc2O1` (stereo not given), the molecule was called inactive.
